The subject of experiment [1] is PRMT1 (protein arginine N-methyltransferase 1). Kind of experiment: PRMT1 binders on small-molecule microarrays, primary screen, biochemical, small-molecule microarray, 635 nm fluorescence (AID 1088).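 Further: binding of Prmt1 protein to compounds spotted on small-molecule microarray slides.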 The settings on record: small-molecule microarray binding, higher = more signal.
Experiment [2] can be described thus: yeast growth modulation, basal conditions, primary screen, YJM789 clinical isolate, OD600, 24 h (AID 1089).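 Further: growth of clinical yeast isolate S. cerevisiae YJM 789 seeded 1000 cells per well; test concentration not given here.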 The following applies: S. cerevisiae YJM789 growth, higher = more signal, called active from +8 up or from −8 down.
Experiment [3] is described as follows: fission yeast growth modulation, primary screen, strain 972, OD600, 24 h, no modulator (AID 1090).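 Further: basal condition with compound alone and no growth modifier present; test concentration not given here.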 The settings on record: S. pombe 972 growth, higher = more signal, called active from +8 up or from −8 down.
The nature of experiment [4]: S. cerevisiae growth modulation with rapamycin, primary screen, strain BY4716, OD600, 96 h (AID 1091). Further: test concentration not given here. The following applies: higher = more signal, called active from +8 up or from −8 down.
The target in experiment [5] is Torsin-1A-interacting protein 2 (Homo sapiens) (UniProt Q8NFQ8). Kind of experiment: LULL1 binders on small-molecule microarray, primary screen, cell lysate, human LULL1 lysate, 635/667 nm fluorescence (AID 1092).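 Further: probe is lysate of COS7 cells overexpressing human LULL1; score merges per-feature 667 nm fluorescence with signal-to-noise.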 The settings on record: hLULL1 lysate binding, 635 nm fluorescence, higher = more signal.
Chain of Torsin-1A-interacting protein 2 (Homo sapiens) (Q8NFQ8 whole entry, looked up): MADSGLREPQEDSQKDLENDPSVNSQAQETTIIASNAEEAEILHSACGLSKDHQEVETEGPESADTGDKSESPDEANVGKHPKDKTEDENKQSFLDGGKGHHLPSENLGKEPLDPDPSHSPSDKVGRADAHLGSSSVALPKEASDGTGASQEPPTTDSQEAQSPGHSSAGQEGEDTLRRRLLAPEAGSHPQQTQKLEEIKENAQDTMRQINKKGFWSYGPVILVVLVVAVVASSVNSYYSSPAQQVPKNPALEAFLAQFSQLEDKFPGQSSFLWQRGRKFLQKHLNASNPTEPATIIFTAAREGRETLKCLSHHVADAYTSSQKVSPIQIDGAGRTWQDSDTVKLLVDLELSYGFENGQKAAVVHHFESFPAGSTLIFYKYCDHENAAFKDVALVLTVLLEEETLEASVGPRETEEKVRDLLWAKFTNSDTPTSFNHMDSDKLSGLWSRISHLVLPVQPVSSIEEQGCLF
The nature of experiment [6]: E. coli growth modulation, two-sided OD650, primary screen, E. coli filamentation project, strain DRC41, 24 h (AID 1093).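 Further: MC1000 strain lacking acrAB efflux and sulA so SOS filamentation is blocked; test concentration not given here.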 The following applies: OD650, 24 h, higher = more signal, called active from +8 up or from −8 down.
A short description of experiment [7]: small-molecule microarray binders of probe aLefty2, primary screen, biochemical, biotinylated probe, 635/667 nm fluorescence (AID 1094).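 Further: score merges spot fluorescence near 667 nm with spot signal-to-noise ratio.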 The following applies: higher = more signal.
For experiment [8], the system named is Noggin (protein binding on small-molecule microarray). Kind of experiment: Noggin binders on small-molecule microarray, primary screen, biochemical, 635/667 nm fluorescence (AID 1095).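 Further: score merges 667 nm feature fluorescence with signal to noise over triplicate slides.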 The settings on record: 635 nm fluorescence, higher = more signal.
The target of experiment [9] is Neurogenic locus notch homolog protein 3 (Homo sapiens) (UniProt Q9UM47). Nature of the experiment: NOTCH3 binders on small-molecule microarray, primary screen, biochemical, 635/667 nm fluorescence (AID 1096). The following applies: NOTCH3 binding, 635 nm fluorescence, higher = more signal.
Chain of Neurogenic locus notch homolog protein 3 (Homo sapiens) (Q9UM47 whole entry, looked up): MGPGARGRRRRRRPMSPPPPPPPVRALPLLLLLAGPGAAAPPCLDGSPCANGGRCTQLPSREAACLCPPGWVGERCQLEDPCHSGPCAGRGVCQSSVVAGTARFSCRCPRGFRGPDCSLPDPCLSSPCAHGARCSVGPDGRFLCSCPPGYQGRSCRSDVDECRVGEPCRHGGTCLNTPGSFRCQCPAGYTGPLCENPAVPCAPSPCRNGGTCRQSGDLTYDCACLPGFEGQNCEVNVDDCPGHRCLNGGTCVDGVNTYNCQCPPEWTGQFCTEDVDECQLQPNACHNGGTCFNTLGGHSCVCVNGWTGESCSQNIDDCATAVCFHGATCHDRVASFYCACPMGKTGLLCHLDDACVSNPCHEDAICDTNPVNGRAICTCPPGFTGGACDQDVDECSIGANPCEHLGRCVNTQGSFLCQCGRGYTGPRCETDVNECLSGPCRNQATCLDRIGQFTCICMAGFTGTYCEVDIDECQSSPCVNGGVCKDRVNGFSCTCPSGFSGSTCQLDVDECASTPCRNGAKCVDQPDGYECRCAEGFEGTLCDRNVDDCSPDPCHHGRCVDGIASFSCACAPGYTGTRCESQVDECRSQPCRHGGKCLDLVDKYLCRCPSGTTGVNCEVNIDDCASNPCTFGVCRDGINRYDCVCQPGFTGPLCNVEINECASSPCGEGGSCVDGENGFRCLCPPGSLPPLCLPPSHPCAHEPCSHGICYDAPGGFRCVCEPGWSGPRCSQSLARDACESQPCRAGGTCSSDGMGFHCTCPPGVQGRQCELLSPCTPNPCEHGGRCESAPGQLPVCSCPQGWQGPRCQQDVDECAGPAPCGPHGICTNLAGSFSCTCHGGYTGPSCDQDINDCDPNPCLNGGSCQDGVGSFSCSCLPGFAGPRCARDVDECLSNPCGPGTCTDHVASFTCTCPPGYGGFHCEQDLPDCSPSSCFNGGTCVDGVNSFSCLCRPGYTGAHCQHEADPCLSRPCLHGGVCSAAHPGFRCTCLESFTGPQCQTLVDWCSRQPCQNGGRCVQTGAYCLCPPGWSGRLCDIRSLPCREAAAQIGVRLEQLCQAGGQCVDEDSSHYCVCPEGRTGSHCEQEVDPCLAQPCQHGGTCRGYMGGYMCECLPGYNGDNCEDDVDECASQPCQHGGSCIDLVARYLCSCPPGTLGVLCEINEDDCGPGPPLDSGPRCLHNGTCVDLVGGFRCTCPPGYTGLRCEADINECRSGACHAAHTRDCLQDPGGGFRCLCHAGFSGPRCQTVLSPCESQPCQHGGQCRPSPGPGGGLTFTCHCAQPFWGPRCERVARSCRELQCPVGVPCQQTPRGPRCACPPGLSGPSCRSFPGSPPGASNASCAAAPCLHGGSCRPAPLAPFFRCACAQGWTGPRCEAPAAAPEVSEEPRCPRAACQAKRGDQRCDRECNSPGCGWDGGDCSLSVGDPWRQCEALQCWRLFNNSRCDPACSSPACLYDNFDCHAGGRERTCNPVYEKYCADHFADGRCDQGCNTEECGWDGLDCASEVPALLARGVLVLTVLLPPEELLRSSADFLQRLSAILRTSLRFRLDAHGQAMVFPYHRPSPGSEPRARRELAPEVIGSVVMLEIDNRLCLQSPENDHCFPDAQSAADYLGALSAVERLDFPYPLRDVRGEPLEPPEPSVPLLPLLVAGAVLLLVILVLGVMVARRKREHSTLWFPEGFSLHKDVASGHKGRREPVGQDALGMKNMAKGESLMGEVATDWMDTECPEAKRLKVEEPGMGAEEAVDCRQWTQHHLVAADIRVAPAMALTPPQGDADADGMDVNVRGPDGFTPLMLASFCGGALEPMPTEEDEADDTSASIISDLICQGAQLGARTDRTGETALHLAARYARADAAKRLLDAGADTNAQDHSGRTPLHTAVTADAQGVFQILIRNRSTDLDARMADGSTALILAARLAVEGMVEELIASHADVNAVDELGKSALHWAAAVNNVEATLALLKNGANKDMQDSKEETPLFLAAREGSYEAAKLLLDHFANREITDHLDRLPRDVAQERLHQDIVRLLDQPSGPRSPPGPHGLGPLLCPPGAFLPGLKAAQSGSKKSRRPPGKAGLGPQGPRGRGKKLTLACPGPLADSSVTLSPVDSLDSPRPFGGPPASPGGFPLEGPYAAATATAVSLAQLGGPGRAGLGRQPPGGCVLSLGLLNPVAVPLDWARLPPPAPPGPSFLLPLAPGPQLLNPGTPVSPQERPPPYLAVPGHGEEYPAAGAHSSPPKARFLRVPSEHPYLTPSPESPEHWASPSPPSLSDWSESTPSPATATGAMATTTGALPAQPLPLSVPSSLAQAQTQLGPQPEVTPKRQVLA
Experiment [10] is described as follows: small-molecule microarray binders of probe aEGFR, primary screen, biochemical, biotinylated probe, 635/667 nm fluorescence (AID 1097).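 Further: probe is a biotinylated anti-EGFR antibody binding compounds printed on slides; score combines fluorescence near 667 nm and signal to noise of each spot.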 The following applies: higher = more signal.

The source made the active and inactive calls.

For the compound `CN(C)CCCCCCNC(=O)[C@@H]1C[C@@H]2C(=O)N3CCC[C@H]3C(=O)N2[C@@H]1c1ccc(O)cc1`, the composite z-score amounted to 1.53 in [1]; 2.51 in [5]; 0.312 in experiment [7]; 1.5 in experiment [8]; 1.05 in experiment [9]; 0.28 in experiment [10]. In addition, the z-score in [2] is -3.92 (inactive); in experiment [3], -0.974 (inactive); in experiment [4], -0.982 (inactive); in experiment [6], 0.434 (inactive).

Regarding `CC(C)[Si](C#CCCCC#N)(Oc1ccccc1Br)C(C)C`, the composite z-score is 0.987 in experiment [1]; 0.86 in experiment [5]; -0.203 in [7]; 0.506 in [8]; 0.653 in [9]; -0.0389 in [10]. Besides, the z-score was 1.13 (inactive) in experiment [2], -1.09 (inactive) in experiment [3], -1.96 (inactive) in [4] and -0.146 (inactive) in [6].

For the compound `C#CCOc1ccc(C[C@@H](C(=O)OC)N(CC#C)[C@@H](/C=C/C2CC2)[C@H](O)Cc2ccccc2)cc1`, the composite z-score is -0.828 in experiment [1]; -0.361 in experiment [5]; -0.0561 in [7]; -0.446 in [8]; -0.384 in experiment [9]; -0.312 in experiment [10]. Moreover, the z-score in experiment [2] is 0.591 (inactive); in [3], 0.027 (inactive); in experiment [4] it was 1.29 (inactive); in experiment [6], -0.914 (inactive).

For the compound `CCCCC(=C=CC[C@@H](O)c1ccc(CO)o1)CCO`, the composite z-score was 0.954 in [1]; 0.418 in experiment [5]; -0.13 in experiment [7]; 0.436 in experiment [8]; 0.0341 in experiment [9]; -0.071 in experiment [10]. Besides, the z-score in experiment [2] is 1.46 (inactive); in experiment [3] it was -0.614 (inactive); in experiment [4] it was 0.297 (inactive); in [6] it was 0.572 (inactive).

As for `C=CCNC(=O)[C@@H]1[C@H]2C(=O)O[C@H](c3ccccc3)[C@H](c3ccccc3)N2[C@H](c2ccc(OCCO)cc2)[C@@]12C(=O)N(C(=O)OCCOC)c1ccc(C#CCC(C(=O)OC)C(=O)OC)cc12`, the composite z-score is 1.54 in experiment [1]; 2.39 in [5]; 0.0398 in experiment [7]; 1.18 in experiment [8]; 1.03 in [9]; 0.23 in [10]. Also, the z-score in experiment [2] is 1.05 (inactive); in experiment [3], 0.552 (inactive); in experiment [4] it was 5.79 (inactive); in [6], -0.0236 (inactive).

With `[N-]=[N+]=Nc1ccccc1C[C@@]1(C(=O)N2CCCCC2)N=C(c2ccc(OCCCO)cc2)O[C@@H]1c1ccccc1N=[N+]=[N-]`, the composite z-score in experiment [1] turned out to be 0.919; in experiment [5] it was 2.45; in [7], 0.605; in [8], 0.169; in experiment [9], 0.884; in [10], 0.29. The z-score in [2] is -1.16 (inactive); in experiment [3] it was 0.123 (inactive); in experiment [4], 1.18 (inactive); in experiment [6] it was 0.799 (inactive).

With `CCOC(=O)C[C@H]1[C@H](OC(=O)c2ccc(C(=O)c3ccccc3)cc2)[C@@H](NC(=O)c2ccccc2)c2cc(OCCCO)ccc2N1C(=O)c1ccccc1`, the composite z-score in experiment [1] is 0.844; in experiment [5] it was 1.72; in experiment [7], -0.0154; in [8], 0.508; in experiment [9], 1.01; in experiment [10] it was 0.121. Moreover, the z-score was -0.178 (inactive) in experiment [2], 0.801 (inactive) in [3], -0.536 (inactive) in experiment [4] and -0.448 (inactive) in [6].

`C=C(CCCC)/C(=C/C[C@H](OC(=O)c1ccncc1)c1ccc(OCCO)cc1)c1cc(C(=O)OC)ccc1OC`: the composite z-score is 0.834 in experiment [1]; 1.27 in experiment [5]; -0.187 in [7]; -0.395 in [8]; -0.0191 in [9]; 0.689 in experiment [10]. Moreover, the z-score was 0.992 (inactive) in experiment [2], -0.78 (inactive) in experiment [3], -0.676 (inactive) in experiment [4] and 0.987 (inactive) in experiment [6].

On to `Cc1ccc([C@H]2C(C(=O)O)=CCN2S(=O)(=O)c2ccc(C)cc2)cc1`, for which the composite z-score in experiment [1] was 0.472; in experiment [5], 2.82; in [7], 0.228; in [8], 0.11; in experiment [9] it was 0.189; in experiment [10], -0.0828. Also, the z-score in experiment [2] is -0.76 (inactive); in experiment [3], 0.366 (inactive); in experiment [4], -0.18 (inactive); in [6], -0.264 (inactive).

With `O=C(O)[C@@]1(CCS(=O)(=O)c2ccccc2)N=C(c2ccc(OCCCO)cc2)O[C@H]1c1ccccc1`, the composite z-score in experiment [1] was 1.07; in experiment [5], 3.46; in experiment [7] it was 0.16; in [8] it was -0.0519; in [9] it was -0.0296; in experiment [10], -0.144. Also, the z-score in experiment [2] was -0.326 (inactive); in [3] it was -5.25 (inactive); in experiment [4], -0.934 (inactive); in [6], 0.712 (inactive).

Consider `COc1ccccc1CN1C(=O)c2ccccc2[C@@]2(Cc3ccccc3N(CCCN(C)C)C2=O)[C@@H]1c1ccc(CO)cc1`, for which the composite z-score is 0.557 in [1]; 0.425 in [5]; -0.247 in [7]; 0.395 in [8]; 0.0593 in experiment [9]; -0.0612 in experiment [10]. For the same compound, the z-score in experiment [2] was 0.431 (inactive); in [3] it was -1.23 (inactive); in experiment [4], -1.35 (inactive); in [6], 0.276 (inactive).

Take `C[N+](C)(C)CCCC[C@@H]1NC(=O)[C@H]2C[C@@H](C(=O)NCCCCCCNC(=O)CS)[C@@H](c3ccc(O)cc3)N2C1=O`: the composite z-score is -0.27 in experiment [1]; 0.908 in [5]; -0.17 in [7]; 0.395 in experiment [8]; -1.06 in experiment [9]; -0.126 in [10]. The z-score in experiment [2] was -0.304 (inactive); in experiment [3], 0.481 (inactive); in experiment [4] it was -0.344 (inactive); in [6], 0.138 (inactive).

Take `O=C1N(CCS(=O)(=O)c2ccccc2)c2ccccc2[C@@H]2OC(c3ccc(OCCCO)cc3)=N[C@]12Cc1ccccc1`: the composite z-score in experiment [1] was 1.56; in experiment [5], 2.45; in [7] it was -0.0248; in experiment [8], 1.59; in [9], 1.12; in experiment [10], -0.0435. The z-score in [2] is -2.18 (inactive); in experiment [3] it was -2.2 (inactive); in experiment [4] it was 3.02 (inactive); in experiment [6], 0.736 (inactive).
